Twelve compounds from PubChem BioAssay (NCATS) can be followed below.

Experiment [1] in a line: qHTS profiling of the MIPE4 collection as inhibitors of Plasmodium falciparum (3D7) proliferation (AID 743344).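 Also: scaled between DMSO vehicle wells and 0.29 µM artemisinin as full inhibition.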 The note with it: P. falciparum 3D7 in erythrocytes, SYBR Green DNA fluorescence, 72 h; at 28.5 µM unless noted. The procedure, abridged: (§1)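 Parasite DNA was quantified by SYBR Green I fluorescence (ex 485, em 535 nm) after overnight lysis in saponin/Triton buffer at room temperature. Cultures at 0.3% parasitemia and 2.5% hematocrit were first exposed to compound for 72 h at 37 C; signals were normalised to artemisinin (0.29 uM) and vehicle wells.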
Background: Quantitative high-throughput screening tests each substance at several concentrations.

The nature of experiment [2]: qHTS profiling of the MIPE4 collection as inhibitors of Plasmodium falciparum (DD2) proliferation (AID 743345). As to conditions: P. falciparum Dd2 in erythrocytes, SYBR Green DNA, 72 h; at 28.5 µM unless noted. Put shortly: as §1
Experiment [3] can be described thus: qHTS profiling of the MIPE4 collection as inhibitors of Plasmodium falciparum (DD2) proliferation (Rep 2) (AID 743346). As to conditions: P. falciparum Dd2 in erythrocytes, SYBR Green DNA, 72 h; at 28.5 µM unless noted. The procedure, abridged:
as §1

The nature of experiment [4]: qHTS profiling of the MIPE4 collection as inhibitors of Plasmodium falciparum (HB3) proliferation (AID 743347).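 Also: plate controls were DMSO vehicle wells for no effect and artemisinin wells for full effect.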 The note with it: P. falciparum HB3 in erythrocytes, SYBR Green DNA, 72 h; at 28.5 µM unless noted. Put shortly: as §1
Experiment [5] is described as follows: High-throughput drug toxicity screening in the BPDCN cell line Gen2.2 (AID 1224824).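 Also: cells exposed to compounds for 48 h before reading.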 The note with it: Gen2.2 BPDCN cells; at 45.8 µM (top of the series) unless noted. The procedure, abridged:
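Gen2.2 cells, 500 per well in phenol red-free RPMI with 10% FBS, exposed to compounds 48 h at 37 C, 5% CO2; viability by CellTiter-Glo luminescence. Percent activity scaled to DMSO (100%) and 9.2 uM bortezomib final (0%).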

A short description of experiment [6]: High-throughput drug toxicity screening in the BPDCN cell line Cal-1 (AID 1224825). The note with it: Cal-1 BPDCN cell viability, qHTS; at 45.8 µM (top of the series) unless noted. The procedure, abridged: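 Viability of the BPDCN line Cal-1 is measured as ATP-based luminescence (CellTiter-Glo) following 48 h incubation with compounds. Percent activity uses DMSO-treated wells as 100% and 9.2 uM bortezomib as 0%.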

SMILES strings stand for the structures.

On to `CC(C)(C)NC(=O)[C@H]1CN(Cc2cccnc2)CCN1C[C@@H](O)C[C@@H](Cc1ccccc1)C(=O)N[C@H]1c2ccccc2C[C@H]1O`, for which the parasite growth, % of DMSO control in experiment [1] came out at 19.6%. The parasite growth remaining, % of DMSO control (lower = more inhibition) in experiment [2] came to 42.6%. In experiment [3], this compound returned a parasite growth, % of control (lower = inhibition) of 27.8%. This compound came in with a growth, % of control in experiment [4] of 7.39%. Also, the cell viability, % of control (lower = more cytotoxic) in experiment [5] is 129%. Moreover, in experiment [6], the viability (% of control) is 85.6%.

Take `OCc1ccc(-c2ccc(-c3ccc(CO)s3)o2)s1`: in experiment [1], the parasite growth, % of DMSO control came out at 78.4%. Besides, the parasite growth remaining, % of DMSO control (lower = more inhibition) in experiment [2] is 79.5%. The parasite growth, % of control (lower = inhibition) in experiment [3] was determined as 47.9%. In experiment [4], this compound gave a growth, % of control of 64.5%. In experiment [5], the cell viability, % of control (lower = more cytotoxic) was 1.11%. Besides, the viability (% of control) in experiment [6] was found to be 1.47%.

Regarding `Cn1cc(-c2ccncc2)c(-c2ccc(OCc3ccc4ccccc4n3)cc2)n1`, the parasite growth, % of DMSO control in experiment [1] came to 83.3%. Moreover, the parasite growth remaining, % of DMSO control (lower = more inhibition) in experiment [2] was 98.3%. In addition, in experiment [3], the parasite growth, % of control (lower = inhibition) worked out at 82.2%. Also, the growth, % of control in experiment [4] is 65.2%. In experiment [5], the cell viability, % of control (lower = more cytotoxic) came to 56.4%. For the same compound, the viability (% of control) in experiment [6] worked out at 38.2%.

In turn, `NC(=O)c1cccc2cn(-c3ccc([C@@H]4CCCNC4)cc3)nc12` registered a parasite growth, % of DMSO control in experiment [1] of 12.4%. The parasite growth remaining, % of DMSO control (lower = more inhibition) in experiment [2] is 11.3%. For the same compound, the parasite growth, % of control (lower = inhibition) in experiment [3] is 25.3%. The cell viability, % of control (lower = more cytotoxic) in experiment [5] worked out at 116%. Further, the viability (% of control) in experiment [6] came to 5.94%.

Consider `CC(C)c1nn(-c2c(Cl)cccc2Cl)c2nc(Cc3ccc(OCCO)cc3)[nH]c(=O)c12`, for which the parasite growth, % of DMSO control in experiment [1] was 20.8%. This compound came in with a parasite growth remaining, % of DMSO control (lower = more inhibition) in experiment [2] of 62%. Moreover, in experiment [5], the cell viability, % of control (lower = more cytotoxic) was found to be 3.64%. Moreover, the viability (% of control) in experiment [6] is 2.52%.

In experiment [1], `COc1cccc(-c2ccc(NC(=O)C3=C(C(=O)O)CCC3)c(F)c2)c1` displayed a parasite growth, % of DMSO control of 64.2%. In experiment [2], the parasite growth remaining, % of DMSO control (lower = more inhibition) worked out at 90.8%. For the same compound, in experiment [3], the parasite growth, % of control (lower = inhibition) stood at 53%. For the same compound, in experiment [5], the cell viability, % of control (lower = more cytotoxic) came to 19%. In addition, the viability (% of control) in experiment [6] came to 4.11%.

With `CC(C)c1cnn2c(NCc3ccccc3)cc(N[C@@H](CO)[C@H](O)CO)nc12`, the parasite growth, % of DMSO control in experiment [1] is 21.9%. Also, the cell viability, % of control (lower = more cytotoxic) in experiment [5] was found to be 3.01%. The viability (% of control) in experiment [6] worked out at 0.824%.

As for `Cc1cn2cc(C(=O)N(C)CCO)cc(N[C@@H]3CCOc4cccc(C)c43)c2n1`, the parasite growth, % of DMSO control in experiment [1] came out at 33.4%. The compound also displayed a parasite growth remaining, % of DMSO control (lower = more inhibition) in experiment [2] of 86.7%. In experiment [3], this compound yielded a parasite growth, % of control (lower = inhibition) of 47.2%. This compound also had a growth, % of control in experiment [4] of 47.6%. Further, the cell viability, % of control (lower = more cytotoxic) in experiment [5] is 152%. Further, the viability (% of control) in experiment [6] was determined as 114%.

For the compound `COc1ccc(CC2c3cc(OC)c(OC)cc3CC[N+]2(C)CCC(=O)OCCCCCOC(=O)CC[N+]2(C)CCc3cc(OC)c(OC)cc3C2Cc2ccc(OC)c(OC)c2)cc1OC` (stereo not given), the parasite growth, % of DMSO control in experiment [1] was found to be 57.8% [at 5.51 µM]. This compound also showed a parasite growth remaining, % of DMSO control (lower = more inhibition) in experiment [2] of 93.6% [at 5.51 µM]. Also, in experiment [3], the parasite growth, % of control (lower = inhibition) amounted to 58.2% [at 5.51 µM]. This compound also gave a growth, % of control in experiment [4] of 85.6% [at 5.51 µM]. In experiment [5], the cell viability, % of control (lower = more cytotoxic) was found to be 45.2% [at 5.15 µM]. The viability (% of control) in experiment [6] was found to be 99% [at 5.15 µM].

As to `Nc1nc(NCCNc2ncc(-n3ccnc3)c(-c3ccc(Cl)cc3Cl)n2)ccc1[N+](=O)[O-]`, in experiment [1], the parasite growth, % of DMSO control worked out at 16.9%. In experiment [2], this compound registered a parasite growth remaining, % of DMSO control (lower = more inhibition) of 80%. The same compound displayed a parasite growth, % of control (lower = inhibition) in experiment [3] of 44.4%. In addition, in experiment [4], the growth, % of control was 4.45%. Besides, in experiment [5], the cell viability, % of control (lower = more cytotoxic) stood at 9.17%. For the same compound, the viability (% of control) in experiment [6] was found to be 4.88%.

`Cc1ccc2nc(NC(=O)CSc3nc4c(c(=O)n3-c3ccccc3)SCC4)sc2c1` yielded a parasite growth, % of DMSO control in experiment [1] of 29.9%. Moreover, in experiment [2], the parasite growth remaining, % of DMSO control (lower = more inhibition) was 82.9%. In experiment [3], this compound came in with a parasite growth, % of control (lower = inhibition) of 72.4%. Moreover, in experiment [4], the growth, % of control amounted to 42.3%. Also, in experiment [5], the cell viability, % of control (lower = more cytotoxic) is 120%. Besides, the viability (% of control) in experiment [6] was 15.8%.

As to `CC[C@@]1(O)C(=O)OCc2c1cc1n(c2=O)Cc2cc3cc(O)ccc3nc2-1`, in experiment [1], the parasite growth, % of DMSO control was determined as 13.5%. This compound had a parasite growth remaining, % of DMSO control (lower = more inhibition) in experiment [2] of 12.6%. In addition, in experiment [3], the parasite growth, % of control (lower = inhibition) was determined as 16.8%. The compound also returned a growth, % of control in experiment [4] of 5.75%. For the same compound, the cell viability, % of control (lower = more cytotoxic) in experiment [5] was found to be 4.43%. Moreover, the viability (% of control) in experiment [6] is 3.68%.
